From PubChem BioAssay
In the library only some 1.3% were active in any assay of this set; here they are far more common.
GALK inh = inhibitors of human galactokinase; P51570; Purified GALK, Kinase-Glo residual ATP luminescence; Potency, µM (top dose mostly 57.5 µM), for the others: at the highest dose activity change, negative = inhibition, actives largely listed as inhibitors; 270,000 compounds, 0.007% hits; AID 1868
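Galactose (100 uM) and ATP (35 uM) were turned over by 5 nM GALK for 1 h at RT. Kinase-Glo Plus then converted the remaining ATP into a luminescent signal.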
TrxR1 substrate = rat thioredoxin reductase 1 substrate activity; purified TrxR1 substrate turnover, NADPH consumption readout; Potency, µM (highest dose often 114 µM), for inactives: at the highest dose activity change, negative = substrate turnover; 390,000 compounds, 0.01% hits; AID 588456; note: nearly all actives have a fitted effect of over 50% in size
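Rat TrxR1, dispensed at 90 nM, was prereduced with 400 uM NADPH (final) for 5 min at ~22 deg C, then incubated with compound 15 min before 400 uM selenite. A first-read NADPH fluorescence drop versus no-compound background flagged substrates.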
PKM2 act = PKM2 (human) enzyme activation. AID 1631. Potency, µM (titrated, usually from 57.5 µM), for the others: at the highest dose activation, most hits filed as activators. purified PKM2, Kinase-Glo ATP luminescence, activation; response scale: 0% is enzyme alone, no compound. 260,000 compounds, 0.34% hits; note: nearly all actives have a fitted effect of over 55% in size
Target sequence (P14618 whole entry, looked up): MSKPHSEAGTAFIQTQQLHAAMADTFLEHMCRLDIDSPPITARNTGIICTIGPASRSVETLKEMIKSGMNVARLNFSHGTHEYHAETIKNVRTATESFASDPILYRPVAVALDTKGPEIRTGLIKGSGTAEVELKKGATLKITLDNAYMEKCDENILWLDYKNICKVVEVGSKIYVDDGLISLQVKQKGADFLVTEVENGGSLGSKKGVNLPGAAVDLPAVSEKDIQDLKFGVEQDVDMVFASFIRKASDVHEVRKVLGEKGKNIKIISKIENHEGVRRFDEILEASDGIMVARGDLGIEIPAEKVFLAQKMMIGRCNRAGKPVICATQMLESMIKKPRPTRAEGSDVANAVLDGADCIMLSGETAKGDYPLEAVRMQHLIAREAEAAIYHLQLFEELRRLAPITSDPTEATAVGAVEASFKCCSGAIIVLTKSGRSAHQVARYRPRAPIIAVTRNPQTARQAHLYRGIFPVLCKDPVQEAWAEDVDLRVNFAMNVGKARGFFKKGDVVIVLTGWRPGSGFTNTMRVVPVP
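Purified hPK-M2 (>95%) run at intermediate activity with 0.1 mM ADP and 0.5 mM PEP in 50 mM imidazole pH 7.2, KCl, MgCl2; 1 h room temperature. ATP formed read by Kinase-Glo luminescence; normalized to uninhibited and no-enzyme controls.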
Apoferritin bind = candidate novel general anesthetic via apoferritin binding; 350,000 compounds, 0.074% hits; apoferritin/1-aminoanthracene competitive binding, fluorescence; P02791; Potency, µM (doses to about 77.5 µM), inactives show at the top dose activity change, negative = displacement, hits mostly inhibitors; note: nearly all actives have a fitted effect of over 20% in size
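Probe: 1-aminoanthracene (50% saturated, PBS). Protein: horse-spleen apoferritin, 10 uM. Incubation: 10 min, room temperature. Detection: 380 nm excitation, 535 nm emission. Analysis: normalized response, four-parameter Hill.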
IDH1 R132H inh = human IDH1 R132H inhibition. O75874. IDH1-R132H enzyme, NADPH consumption, diaphorase/resazurin fluorescence. Potency, µM (top dose mostly 76.6 µM), without a hit: top-dose activity change, negative = inhibition, usual class: inhibitors. 390,000 compounds, 0.093% hits. AID 602179; note: nearly all actives have a fitted effect of over 65% in size
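IDH1-R132H (0.5 ug/mL) preincubated 30 min with compound, then NADPH (0.016 mM) and alpha-KG (2 mM) added; 80 min at RT, pH 7.5. Remaining NADPH coupled via diaphorase/resazurin to fluorescence (540/590 nm); concentration-response curves normalized to no-enzyme control.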
TrxR1 inh = inhibitors of rat thioredoxin reductase 1; Potency, µM (titrated, usually from 114 µM), for the others: at the highest dose activity change, negative = inhibition, most hits filed as inhibitors; 390,000 compounds, 1% hits; O89049; recombinant rTrxR1, NADPH fluorescence consumption, selenite substrate; note: nearly all actives have a fitted effect of over 65% in size
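Rat TrxR1 (90 nM in the dispensed reagent) was pre-reduced with 400 uM NADPH for 5 min at room temperature, then incubated with compound for 15 min. After 400 uM selenite was added, NADPH fluorescence (Ex 340/Em 450 nm) was followed for 8 min.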
Numbers without * were called inactive; [ ] = remark or other dose. Calls come from the whole dose curve; as a rule, active = well fitted curve in the direction sought with a large enough effect; inconclusive = small, poorly fitted or top-dose-only effect, or another doubt; inactive = no such curve, though single readings can be large; an effect the other way counts as inactive or inconclusive. % is set by controls: 0 for no effect and ±100 for the full control effect; potency is the fitted concentration of half-maximal effect.

How did Cc1cccc2[nH]cc(/C=C3/C=Nc4ccccc43)c12 do in these assays?
TrxR1 substrate: -1%; TrxR1 inh: -2%

How did CN(C)C(=O)c1ccc(/C=C/c2ccnc3ccccc23)cc1 do in these assays?
TrxR1 substrate: -9%; TrxR1 inh: -35%

How did CCOC(=O)C(NC(C)=O)(Nc1ccc(S(=O)(=O)Nc2cc(C)on2)cc1)C(F)(F)F (configuration not stated) do in these assays?
GALK inh: 0%; TrxR1 substrate: 5%[57.1 µM]; PKM2 act: 0%; Apoferritin bind: -1%; IDH1 R132H inh: 1%; TrxR1 inh: 14%[57.1 µM]

What do the screens show for `CCN(c1ccccc1)S(=O)(=O)c1ccc(NC(=O)c2nc(S(C)(=O)=O)ncc2Cl)cc1`?
GALK inh: -5%; TrxR1 substrate: -3%; Apoferritin bind: inconclusive; IDH1 R132H inh: 0%; TrxR1 inh: 0.4µM*

How did O=S(=O)(NCC(c1cccs1)S(=O)(=O)c1ccccc1)c1ccccc1 (configuration not stated) do in these assays?
TrxR1 substrate: 1%[57.1 µM]; Apoferritin bind: 4%; IDH1 R132H inh: -9%; TrxR1 inh: 0.56µM*

Results for Cc1c(C(=O)OCC2CCCO2)[nH]c2c1C(=O)CC(c1ccco1)C2 (configuration not stated) ?
GALK inh: -3%; TrxR1 substrate: -9%; PKM2 act: 20µM*; Apoferritin bind: -12%; IDH1 R132H inh: 0%; TrxR1 inh: inconclusive

Results for O=C(c1cccc(C(=O)N2CCN(c3ncccn3)CC2)c1)N1CCN(c2ncccn2)CC1 ?
GALK inh: -2%; TrxR1 substrate: 5%; PKM2 act: -1%; Apoferritin bind: -8%; IDH1 R132H inh: 5%; TrxR1 inh: 1%

How did COc1ccc(OC)c(-c2nnc3n2N=C(c2ccc(OC)c(OC)c2)CS3)c1 do in these assays?
TrxR1 substrate: -3%[57.1 µM]; Apoferritin bind: -15%; TrxR1 inh: -10%[57.1 µM]

What do the screens show for `Nc1c(Br)cc(Br)c2cccnc12`?
TrxR1 substrate: 3%; TrxR1 inh: inconclusive

What do the screens show for `CCn1c(SCc2nc3ccccc3c(=O)[nH]2)nc2ccccc21`?
GALK inh: -1%; TrxR1 substrate: 4%[57.1 µM]; PKM2 act: 8%; Apoferritin bind: -4%; IDH1 R132H inh: 10%; TrxR1 inh: 21%[57.1 µM]

How did CC(=O)N(Cc1cccnc1)c1nc2ccc(F)cc2s1 do in these assays?
TrxR1 substrate: 5%[57.1 µM]; Apoferritin bind: -2%; IDH1 R132H inh: 12%; TrxR1 inh: 19%[57.1 µM]

What do the screens show for `CN(C)S(=O)(=O)c1ccc2nc(NC(=O)c3cccnc3)sc2c1`?
GALK inh: 3%; TrxR1 substrate: -13%; PKM2 act: 2%; Apoferritin bind: -19%; IDH1 R132H inh: 5%; TrxR1 inh: -27%

What do the screens show for `FC(F)(F)c1nc(=S)c2ccccc2[nH]1`?
GALK inh: 0%; TrxR1 substrate: -2%; PKM2 act: -20%; Apoferritin bind: 0%; IDH1 R132H inh: 16%; TrxR1 inh: 4.5µM*

How did CCn1nc([N+](=O)[O-])c(C(C#N)c2nc3ccccc3n2C)c(Cl)c1=O (configuration not stated) do in these assays?
GALK inh: 0%; TrxR1 substrate: -11%; PKM2 act: 5%; Apoferritin bind: -16%; IDH1 R132H inh: 4%; TrxR1 inh: inconclusive

How did Cc1ccc(S(=O)(=O)N2CCCCC2)cc1NC(=O)Cn1cnnn1 do in these assays?
GALK inh: -1%; TrxR1 substrate: -7%; PKM2 act: 14µM*; Apoferritin bind: 3%; IDH1 R132H inh: -5%; TrxR1 inh: -8%
